Screens from PubChem BioAssay.
Bst PK mod – Pyruvate Kinase; purified pyruvate kinase, luminescence ATP production; ribose 5-phosphate activator present at AC10; Potency, µM; 51,000 tested, 1.2% active; AID 361, 2006; in the data active = potency below about 11 µM; inconclusive = mostly about 12 µM to 25 µM;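 the screen sought inhibitors and activators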;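 also: scaled between full activation by ribose 5 phosphate and full inhibition by luteolin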
Tau filament bind – qHTS Assay for Tau Filament Binding; recombinant tau filaments, thioflavin S fluorescence, 15 h; filaments grown with octadecylsulfate alongside compound; AID 596, 2007; Potency, µM (doses to about 57.1 µM), inactives show at the highest dose activity change, negative = inhibition; Microtubule-associated protein tau (Homo sapiens), P10636; 71,000 tested, 2% active;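 also: actives lower thioflavin S fluorescence by blocking filaments or displacing dye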
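His-tagged recombinant human tau (exons 2, 3, 10; 1 uM final) fibrillized with 30 uM sodium octadecylsulfate, 15 h at 37 C, in pH 7.4 HEPES buffer with 10 uM thioflavine S and 5 mM DTT. Reduced ThS fluorescence (450/510 nm) marks activity.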
ERK AVP block – qHTS Assay for Inhibitors of the ERK Signaling Pathway using a Homogeneous Screening Assay. Potency, µM (doses to about 57.5 µM), inactives show top-dose activity, negative = inhibition, most hits filed as inhibitors. HEK293-V1b, vasopressin-stimulated pERK AlphaScreen. 72,000 tested, 0.99% active; also: nearly all actives have a fitted effect of over 55% in size
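HEK293 cells stably expressing V1b receptor, preincubated 30 min at 37 °C with compound, then stimulated 5 min with 25 nM vasopressin. Phospho-ERK by AlphaScreen SureFire after 5 h RT; normalized to DMSO and vasopressin; AC50 by Hill fit.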
Luciferase inh – qHTS Assay for Inhibitors of Firefly Luciferase; purified firefly luciferase, luminescence, 8 min; Potency, µM (doses to about 57.1 µM), without a hit: at the highest dose activity change, negative = inhibition, usual class: inhibitors; 72,000 tested, 2.2% active; AID 411, 2009; also: nearly all actives have a fitted effect of over 40% in size
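Here, luciferase activity is measured as luminescence following an 8 min room-temperature reaction at 10 uM ATP, pH 7.2. Every library sample is titrated.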
Hsp90 Hop PPI – qHTS Assay for Disrupters of an Hsp90 Co-Chaperone Interaction | AID 595, 2007 | Hsp90 C-terminal peptide / TPR2A (Hop) interaction, human | 71,000 tested, 0.44% active | AlphaScreen TPR2A-His6 binding biotin-Hsp90 C-terminal peptide | Potency, µM (series often up to 57 µM), for the others: top-dose activity change, negative = inhibition; active = well fitted curve in either direction with a large enough effect; inconclusive = small, poorly fitted or top-dose-only effect, or another doubt
15-hLO inh – qHTS Assay for Inhibitors of 15-hLO (15-human lipoxygenase); Polyunsaturated fatty acid lipoxygenase ALOX15 (Homo sapiens), P16050; purified 15hLO-1, xylenol orange hydroperoxide absorbance; Potency, µM (doses to about 57.1 µM), for the others: at the top dose activity change, negative = inhibition, usual class: inhibitors; 74,000 tested, 1.4% active; also: nearly all actives have a fitted effect of over 55% in size
Target sequence (P16050 whole entry, looked up): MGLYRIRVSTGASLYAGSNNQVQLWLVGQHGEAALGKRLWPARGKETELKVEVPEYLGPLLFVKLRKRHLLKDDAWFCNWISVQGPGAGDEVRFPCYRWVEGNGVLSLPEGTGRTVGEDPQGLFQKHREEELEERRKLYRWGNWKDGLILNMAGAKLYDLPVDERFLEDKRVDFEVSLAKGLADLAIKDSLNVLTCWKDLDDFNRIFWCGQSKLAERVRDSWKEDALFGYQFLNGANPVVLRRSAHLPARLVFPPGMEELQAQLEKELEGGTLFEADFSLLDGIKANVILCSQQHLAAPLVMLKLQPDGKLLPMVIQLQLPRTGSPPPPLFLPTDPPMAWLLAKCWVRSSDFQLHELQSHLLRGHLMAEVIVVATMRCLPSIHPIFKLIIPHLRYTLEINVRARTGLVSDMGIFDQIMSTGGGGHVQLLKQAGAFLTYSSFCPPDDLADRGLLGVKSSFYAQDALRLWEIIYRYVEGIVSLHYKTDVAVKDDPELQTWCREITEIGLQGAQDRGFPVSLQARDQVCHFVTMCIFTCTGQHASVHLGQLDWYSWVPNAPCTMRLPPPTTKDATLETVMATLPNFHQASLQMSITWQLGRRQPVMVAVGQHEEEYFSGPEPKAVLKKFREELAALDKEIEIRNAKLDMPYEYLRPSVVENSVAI
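Quantitative HTS in 25 mM Hepes pH 7.5 containing 0.01% Triton X-100: human 15hLO-1 at 40 nM, arachidonic acid at 50 uM, 6 min turnover. Product quantified via ferrous oxidation/xylenol orange, 573:405 nm absorbance ratio.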
Starred values were filed as active, the others as inactive; i = inactive; u = inconclusive; x = not tested or not shown; [ ] = remark or other dose. The list is not random: actives were taken first. Their share in the collection is about 6.1%. Unless noted, calls follow the shape of the dose curve; as a rule, active = well fitted curve in the direction sought with a large enough effect; inconclusive = small, poorly fitted or top-dose-only effect, or another doubt; inactive = no such curve, though single readings can be large; an effect the other way counts as inactive or inconclusive. Unless noted, % is scaled to controls: 0 for no effect and ±100 for the full control effect; potency is read from the fitted curve at half-maximal effect.

SMILES | Bst PK mod | Tau filament bind | ERK AVP block | Luciferase inh | Hsp90 Hop PPI | 15-hLO inh
CCOC(=O)c1sc(=S)n(-c2cc(OC)ccc2OC)c1N | >57 | 0.3% | 4.8% | -1.6% | -7.2% | 12.6µM*
c1ccc2c(c1)CCC[C@H]2C1=NCCN1 | x | 0.9% | 5.7% | 0.7% | -1.9% | -5.9%
COc1cccc(-c2cncnc2NCc2cccc(C)c2)c1 | x | 9.4% | -24.4% | -0.8%[2.29 µM] | -0.1% | -8.3%
CC(C)N1CC=C2C(C#N)=C(N)C(C#N)(C#N)C(c3ccccc3)C2C1 (stereo not given) | >11.4 | x | x | -0.6%[25.5 µM] | x | x
O=C(Nc1cccnc1)Nc1ccc(F)c(Cl)c1 | x | -11.9% | -5.1% | 20µM* | u | -10.5%
C/C=C/OC(=O)NC(c1ccccc1)[C@@]1(C(=O)OC)CCCC1=O (stereo not given in full) | x | x | 24.4%[11.5 µM] | x | x | 10.5%[11.4 µM]
CCOC(=O)C1=C(N2CCCCC2)c2cc3c(n2C1=O)CCCC3 | >11.4 | 15.8µM* | u | -6.6% | -14.7% | u
COc1cc2c(cc1NC(=O)CSCC(=O)O)oc1ccccc12 | i | -4.0% | 6.8% | -7.0% | -4.4% | 9.9%
COc1ccc(-c2cc(C(F)(F)F)n3nc(C(=O)N4CCCC4)cc3n2)cc1 | x | -11.7% | -2.3% | -2.0% | 2.4% | 5.0%
COc1cc(-c2ccc(N=C=O)c(OC)c2)ccc1N=C=O | x | 15.8µM* | -8.1% | x | -15.7% | 2.1%
COc1ccc(-c2nc3cnc(N4CCNCC4)nc3n(Cc3cccc(OC)c3)c2=O)cc1 | x | 178.3% | -6.8% | 0.4%[11.4 µM] | u | -12.2%
CC1=CC(=O)[C@@H]2C[C@H]1C2(C)C | x | x | -6.7% | x | x | 5.2%[25.6 µM]
O=C(NCCC1=CCCCC1)C1CCCN(S(=O)(=O)c2cccc3cccnc23)C1 (stereo not given) | x | 0.9% | 4.0% | 1.1% | u | 20µM*
COc1ccccc1N1CCN(C/C(C)=C/c2ccccc2)CC1 | x | 2.7%[11.4 µM] | -15.6% | 2.0% | 9.2%[11 µM] | -10.9%[11.4 µM]
CCOc1cccc2cc(-c3cn4cc(C)ccc4n3)c(=O)oc12 | 1.23* | -0.4% | -4.0% | 0.159µM* | 6.4% | 3.7%
O=C(Nc1cccnc1)c1cc2c(ccc3ccccc32)o1 | x | i | -8.9% | 3.98µM* | -9.0% | u
CN1CCN(C(=O)c2ccc(Cl)c(S(=O)(=O)N3CCCCC3)c2)CC1 | x | -6.3% | -4.6% | -0.3% | -2.0% | -14.1%
Cc1ccc(OCC(=O)Nc2cccc(O)c2)cc1C | x | -7.5% | -12.5% | 15.8µM* | -3.5% | 1.9%
O=C(CN1CCN(c2nc(-c3ccc(Cl)cc3)cs2)CC1)NCc1ccco1 | x | 2.8% | 31.6µM* | -2.6% | -14.9% | -8.0%
COc1ccc(Cl)cc1NS(=O)(=O)c1ccc(S(=O)(=O)N2CCCC2)cc1 | >57 | -18.0% | 25.1µM* | -1.9% | 7.1% | 5.3%
CCN(CC)c1nc(C#N)cc(-c2ccc(OC)cc2)n1 | >57 | 12.6µM* | 363.3% | 0.4% | 25.1µM* | -17.2%
COc1ccc(-c2nc3cncnc3n(-c3ccccc3)c2=O)cc1 | x | 3.5% | -20.3% | -0.6%[11.4 µM] | -5.7% | 6.8%
CCOc1ccc(NC(=O)Nc2ccc3c(c2)N(C)C(=O)CS3)cc1 | x | 61.8% | u | -3.5% | -5.6% | -10.2%
COc1cccc(Cn2c(=O)c(-c3ccc(Cl)cc3)nc3cnc(N4CCN(C)CC4)nc32)c1 | x | u | -16.6% | 1.9%[11.4 µM] | -4.5% | -6.8%
CN(C)CCOc1nc(-c2ccccc2)nc2c1oc1ccccc12 | 10.7* | 64.5% | 2.9% | 0.7% | -7.7% | 13.8%
CCOC(=O)c1sc(=S)n(-c2cc(F)ccc2F)c1N | >57 | -2.1% | -6.3% | -1.3% | -8.8% | u
Cc1cc(C(=O)CN2C(=O)NC3(CCCc4ccccc43)C2=O)c(C)n1Cc1cccs1 (stereo not given) | x | 53.1% | -9.4% | 12.6µM* | -16.3% | -5.2%
